Assay results reported in PubChem BioAssay AID1259240 (Keith Lab, Institute of Cancer Science, University of …, 2017).
The source made the active and inactive calls. Rule as the data show it: active = fold change mostly below about -2 (no sharp cut-off); inactive = mostly above about -1.8.

Experiment: modulation of TERT promoter-driven luciferase – cell-based, luciferase reporter, human, primary screen (AID 1259240)
Conditions: A2780 TERT promoter luciferase reporter, 16 h; at 20 µM, fold versus average of vehicle-only wells

Fold change, inactive:
CCOC(=O)CSc1nc(SCC(=O)OCC)c2c3c([nH]c2n1)CCCC3 1.35
C=CCn1c(=N)n(CC(=O)C(C)(C)C)c2ccccc21 -1.1
CC(=O)c1cc2c(cc1NC(=O)c1cc(C)nn1-c1ccccc1)OCO2 -1.17
COc1ccc(-c2cc(N)n(S(=O)(=O)c3ccc([N+](=O)[O-])cc3)n2)cc1OC 1.17
O=C(NC1CCCCC1)C(=O)c1c(-c2ccccc2)cc2ccccn12 1.24
COc1ccccc1N1CCN(S(=O)(=O)c2cccc3cccnc23)CC1 -1.29
O=C(CC1(O)C(=O)N(CCc2ccccc2)c2ccc(Cl)cc21)c1ccc(F)cc1 (configuration not stated) -1.87
CCOC(=O)C1CCCN(c2c(N3CC(C)CC(C)C3)c(=O)c2=O)C1 (configuration not stated) -1.11
CCOC(=O)Cn1c(=O)oc2cc(S(=O)(=O)NC3CCN(C(=O)OCC)CC3)ccc21 1.58
Cc1cc2c(cc1C)NC(c1nc3ccccc3[nH]1)C1=C(CC(C)(C)CC1=O)N2 (configuration not stated) -1.29
O=C(O)Cn1cc(/C=C2/C(=O)Nc3ccccc32)c2ccccc21 1.41
CCC(C)NC(=O)Cn1ncc2c3ccccc3n(C)c2c1=O (configuration not stated) -1.04
COc1ccc(N2CCN(c3ccc4nnc(C)n4n3)CC2)cc1 -1.14
Cc1ccc(C)c(Nc2nc3ccccc3n3nnnc23)c1 1.43
c1csc(CSc2nnc3sc4ccccc4n23)c1 1.26
CCc1c(C)sc(NC(=O)c2cc(C)no2)c1C#N 1.32
Cc1noc(C(=O)NCC(C)C)c1Cl -1.74
COc1ccc2c(c1)/C(=c1/sc3n(c1=O)CN(c1ccc(C)c(Cl)c1)CN=3)C(=O)N2 -1.71
CN(CC(=O)NCc1cccs1)S(=O)(=O)c1ccc2c(c1)n(C)c(=O)c(=O)n2C 1.51
COc1ccc(-c2nc3s/c(=C\c4ccccc4)c(=O)n3n2)cc1OC 1.68
O=C(O)CSc1nc(-c2cccs2)cc(C(F)(F)F)n1 -1.48

outcome, inactive:
COc1ccc(Cl)cc1N1CC(O)=C(c2nc3ccccc3c(=O)[nH]2)C1=N
